LANA-H2B inh – blocks KSHV LANA binding to histone H2A/H2B. hit rate 0.6% among 320,000. Q9QR71. AID 2629. cell-free LANA-H2A/H2B peptide, fluorescence polarization. inhibition, % (concentration not given with the values); in the data active = inhibition mostly above about 10%, no sharp cut-off; inactive = mostly below about 6.7%
HIF activator – HIF pathway transcriptional activation. hit rate 0.32% among 300,000. activation, % at 7.5 µM (by protocol). U2OS HRE-luciferase reporter, luminescence; normalized: DMSO 0%, desferrioxamine 100%. AID 1910;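 active = mean activation of at least 10% of the iron chelator positive control signal, with at least half of replicates also reaching 10%; inconclusive = mean and replicate majority disagree about reaching 10%; inactive = mean and most replicates under 10%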
HDAC3 inh – inhibitors of human histone deacetylase 3; hit rate 0.15% among 320,000; inhibition, % at 8.3 µM; AID 2718; O15379; recombinant HDAC3, fluorogenic peptide/trypsin coupled, fluorescence; in the data active = inhibition above about 26%, passing the limit was not always enough; inconclusive = no clear call, values can overlap the other calls
Target sequence (O15379 whole entry, looked up): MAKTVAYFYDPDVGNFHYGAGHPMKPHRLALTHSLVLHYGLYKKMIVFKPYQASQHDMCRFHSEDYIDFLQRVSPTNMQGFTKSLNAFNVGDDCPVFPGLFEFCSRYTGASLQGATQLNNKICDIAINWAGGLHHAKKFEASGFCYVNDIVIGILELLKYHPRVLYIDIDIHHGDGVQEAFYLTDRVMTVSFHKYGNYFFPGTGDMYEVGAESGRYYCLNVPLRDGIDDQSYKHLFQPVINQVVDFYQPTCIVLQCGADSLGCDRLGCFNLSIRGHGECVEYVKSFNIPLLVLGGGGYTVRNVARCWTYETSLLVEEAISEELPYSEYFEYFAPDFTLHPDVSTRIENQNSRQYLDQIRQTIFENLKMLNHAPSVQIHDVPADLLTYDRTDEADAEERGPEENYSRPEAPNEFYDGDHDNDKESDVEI
Yeast superoxide – yeast age-related superoxide inhibition as caloric restriction mimetic | S. cerevisiae aged cells, superoxide DHE fluorescence; stronger effect = lower value | hit rate 0.18% among 330,000 | superoxide response (% of plate mean), % at 10 µM | AID 2690;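 active = superoxide response under a set limit, about three screen SD below normal, cut at about 65% in these data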;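 also: yeast aged for seven days with compound at 30 °C before DHE staining; 100% = average MFI of all compound-treated wells on the plate with controls excluded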
Numbers without * were called inactive; u = inconclusive; x = no result shown; + = active, no number. Shown are actives, neighbours in structure and some others; about 1.2% of the full set was active somewhere.

SMILES	LANA-H2B inh	HIF activator	HDAC3 inh	Yeast superoxide
Cc1ccc(NC(=O)CCC(=O)N/N=C/c2ccc(O)cc2O)cc1	-3	135*	7	112
O=S(=O)(NCc1ccccc1)c1ccccc1NCCc1ccccc1	x	x	x	52*
CC1=NC(C#N)=C(C#N)NC(C)(C)C1	-1	28*	-4	94
CC(=O)NC(c1ccc(C(C)C)cc1)c1ccc2cccnc2c1O (stereo unspecified)	-6	163*	-3	88
O=C1CSC(c2ccc([N+](=O)[O-])cc2)N1c1ccccc1 (stereo unspecified)	1	-4	1	101
Cc1ccccc1CS(=O)(=O)c1nnc([C@H](Cc2ccccc2)NC(=O)OC(C)(C)C)o1	-1	-3	46*	89
CC(C(=O)Nc1ccccc1-c1ccccc1)N(C)Cc1nc2ccccc2c(=O)[nH]1 (stereo unspecified)	-4	57*	8	114
CN(C(=O)CSc1nc2ccccc2c(=O)n1C)C1CCS(=O)(=O)C1 (stereo unspecified)	20*	x	2	80
COc1ccc(CN(C(=O)c2cc(=O)c3cc(C)cc(C)c3o2)C2CCS(=O)(=O)C2)cc1 (stereo unspecified)	-8	0	1	106
CCN(C(=O)COC(=O)CC1CCCCC1)c1c(N)n(Cc2ccccc2)c(=O)[nH]c1=O	0	x	4	86
O=C(CN1C(=O)NC2(CCCCCC2)C1=O)NCCc1ccccc1	186*	x	2	95
COc1ccc2[nH]c3c(=O)n(CCCCC(=O)NCCN4CCCC4)c(=S)[nH]c3c2c1	4	0	30*	134
CC1CCC2(CC1)NC(=S)N(c1ccccc1)N2 (stereo unspecified)	17*	0	-4	86
CCOCCCNC(=S)Nc1cc(C)cc(C)c1	10	143*	0	100
O=C(O)/C(=C\c1cccc(OCc2ccccc2)c1)c1ccc(F)cc1	10*	0	3	112
Cc1ccc(C(O)P(=O)(OCc2ccccc2)c2ccc(N(C)C)cc2)cc1 (stereo unspecified)	11*	0	-11	105
O=C(COc1ccc(Cl)cc1)NCC(=O)N/N=C/c1cccs1	-1	-2	2	105
Clc1cccc(Cl)c1/C=C/c1nc2ccccc2[nH]1	11*	2	-8	90
CN(C)C(=O)CSc1nc2ccccc2n1Cc1ccccc1	6	367*	2	93
Cn1cnnc1SCc1ccc(C(=O)N/N=C(\CCC(=O)O)c2ccc(C(C)(C)C)cc2)cc1	+	x	-2	77
C/C(=N\N=C(N)N)c1cccc([N+](=O)[O-])c1	-1	0	-4	96
COc1ccc(N(CC(=O)N/N=C/c2cc(Br)c(C)o2)S(=O)(=O)c2ccc(NC(C)=O)cc2)cc1	25*	0	-4	93
COCc1cc(=O)[nH]c(SCCS(=O)(=O)c2ccc(Cl)cc2Cl)n1	-4	0	11	71
CCOc1ccc(OCCOC(=O)CN2C(=O)NC3(CCCC3)C2=O)cc1	-5	0	-1	86
COc1ccc(C(NC(=O)c2cccnc2)c2cc(Cl)c3cccnc3c2O)cc1OC (stereo unspecified)	1	12*	-5	103
SMILES	LANA-H2B inh	HIF activator	HDAC3 inh	Yeast superoxide
C=CCS/C(N)=N\N=C\c1cc(Br)cc([N+](=O)[O-])c1O	-3	0	5	124
O=C1N[C@@H](Cc2cn(S(=O)(=O)c3ccc(F)cc3)c3ccccc23)C(=O)N[C@H]1Cc1ccccc1	5	-2	-4	107
CSCCC(NC(=O)c1ccccc1Br)C(=O)N1CCCC(C(F)(F)F)C1 (stereo unspecified)	3	-1	-2	101
Cc1ccc(OCCC(=O)N(CC(=O)Nc2ccccc2C(F)(F)F)Cc2ccco2)cc1	x	0	x	98
O=C1CSC(c2ccccc2)N1Cc1ccccc1 (stereo unspecified)	2	-1	-1	110
Fc1ccc(Oc2nc(-c3ccccc3)nnc2C(F)(F)F)cc1	10*	0	7	100
CCOc1ccc(S(=O)(=O)NCCC(=O)NCC(c2ccc(OC)cc2)N2CCCC2)cc1 (stereo unspecified)	1	x	-9	102
O=C(Oc1ccc(OC(=O)C2CCC2)cc1)C1CCC1	3	0	-3	102
COc1cccc(CNC(=O)CCC(=O)N2CCOCC2)c1	1	x	-4	83
O=C(N/N=C\c1cc(Cl)ccc1O)c1ccc(S(=O)(=O)N2CCCCC2)cc1	-1	45*	2	94
CC(=O)c1c(C)[nH]c(C(=O)Nc2cccc(C)n2)c1C	9.4*	1	-4	98
O=C(Oc1ccc(=O)n(-c2ccccc2)n1)c1ccccc1	-2	-1	81*	96
Cc1ccc(NC(=S)NC(=O)C2CCC2)cc1C	-8	3	6	98
COc1cc2ccccc2cc1C(=O)Nc1nccs1	20*	3	-4	101
Cc1cc(C)n(CCC(=O)N/N=C/c2c(O)ccc3ccccc23)n1	-1	17*	x	113
O=C(CCNC(=O)c1ccc([N+](=O)[O-])cc1)Nc1cccc(S(=O)(=O)N2CCCCCC2)c1	12*	x	6	114
CCc1cc2c(=O)[nH]c(-c3ccccn3)nc2s1	1	11*	3	109
CN1CCN(CC(=O)Nc2ccc([N+](=O)[O-])cc2Br)CC1	-1	0	9	102
C/C(CC(=O)Nc1ccc(Cl)cc1Cl)=N\NC(=O)c1cnccn1	2	0	x	112
CCc1ccc(C(c2ccc(CC)cc2)C(Cl)Cl)cc1	24*	x	-7	93
Cc1nnsc1C(=O)N/N=C/c1ccc2ccccc2c1O	12	115*	-4	108
Nc1ccc(SCC(=O)Nc2cccc([N+](=O)[O-])c2)cc1	71*	3	5	104
O=C(Cn1cnc([N+](=O)[O-])n1)N/N=C/c1ccccc1O	-2	6	3	114
CCCCC(=O)NC(c1ccccc1Cl)c1ccc2cccnc2c1O (stereo unspecified)	11	128*	-10	142
O=C(Oc1ccccc1/C=C\C(=O)c1cc2ccccc2o1)c1cccc(F)c1	17*	5	10	81
COc1ccc(CCNC(=O)c2cc(C)oc2C)cc1OC	-1	0	0	91
CC(NC(=O)CN(C)Cc1nc2ccccc2c(=O)[nH]1)c1ccccc1 (stereo unspecified)	5	0	2	94

Screening data (PubChem BioAssay)
